Most compounds without a hit are left out; they make up all but 3.2% or so of the library.
Tau ThT inhib: tau fibrillization inhibition (ThT binding) | recombinant tau K18 P301L, heparin-induced fibrillization, ThT fluorescence | Potency, µM (titrated, usually from 57.4 µM), inactives show at the highest dose activity, negative = inhibition, usual class: inhibitors | hit rate 2.1% among 270,000; note: potency is the fitted concentration of half-maximal effect; % is set by controls: 0 for no effect and ±100 for the full control effect; nearly all actives have a fitted effect of over 55% in size
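In this qHTS, human K18 P301L tau is incubated with compound and heparin for 6 hr at 37 C, and Thioflavin T fluorescence then reports fibril load.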
LMNA splice mod: changes lamin A minigene splicing in HeLa cells | Potency, µM (top dose mostly 46.1 µM), for inactives: at the top dose ratio change, negative = inhibition, hits mostly inhibitors | hit rate 0.01% among 200,000 | HeLa LMNA splicing GFP/RFP minigene ratio, 48 h | AID 1487; active = well fitted inhibition curve with a large enough effect in the signal ratio, with a control signal flat, not every such curve was filed as active; inconclusive = small, poorly fitted or top-dose-only effect, or effect the other way, or a change in a side signal; the % refers to the signal ratio; note: potency is the fitted concentration of half-maximal effect; % is set by controls: 0 for no effect and ±100 for the full control effect
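S3 HeLa stable clones carrying a lamin A-EGFP splicing minigene plus DsRed2 were seeded at 600 cells/well in Opti-MEM with 2% FBS, pin-dosed and incubated 48 h at 37°C. Acumen cytometry (488 nm) gave the GFP/RFP total-intensity ratio.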
CBFb RUNX1 block: CBF-beta/RUNX1 interaction disruption; Q01196+Q13951; AlphaScreen CBFb-His/RUNX1-biotin binding, biochemical; Potency, µM (doses to about 59.8 µM), for the others: at the top dose activity, negative = inhibition, usual class: inhibitors; 230,000 tested, under 10 active; AID 1477; note: % of control where 0% means no effect
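Compounds were screened at multiple concentrations against a preformed CBF-beta(His)/RUNX1(biotin) complex (30 nM of each) for 15 min at room temperature, followed by 90 min with nickel and streptavidin beads and AlphaScreen reading.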
Tau FP inhib: blocks human tau fibril formation measured by polarization; P10636; K18 P301L tau heparin fibrillization, Alexa594 FP, 6 h; Potency, µM (highest dose often 57.7 µM), for the others: at the highest dose activity, negative = inhibition, most hits filed as inhibitors; hit rate 0.39% among 280,000; note: potency is the fitted concentration of half-maximal effect; % is set by controls: 0 for no effect and ±100 for the full control effect; nearly all actives have a fitted effect of over 55% in size
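Read-out: fluorescence polarization of Alexa 594-labeled tau (0.24 uM), 555 nm excitation, 632 nm emission. Mixtures held 15 uM unlabeled K18 P301L, compound and 20 uM heparin, pH 7 acetate buffer, incubated 6 hr at 37 C.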
KDM4E inh: blocks human JMJD2E demethylase activity; AID 2147; B2RXH2; JMJD2E catalytic domain, FDH-coupled NADH fluorescence (FDH is formaldehyde dehydrogenase); Potency, µM (titrated, usually from 57.1 µM), for inactives: top-dose activity change, negative = inhibition, usual class: inhibitors; hit rate 1.6% among 230,000; active = well fitted inhibition curve with a large enough effect, not every such curve was filed as active; inconclusive = small, poorly fitted or top-dose-only effect, or another doubt; inactive = no such curve, though single readings can be large or run the other way;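 note: potency is the fitted concentration of half-maximal effect; 0% = wells with enzyme and -100% = buffer wells without enzyme; nearly all actives have a fitted effect of over 50% in size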
Tau fluor cs: counter-screen for tau fibril formation inhibitors. tau K18 P301L (four-repeat tau fragment) Alexa594 fluorescence, heparin fibrillization. Potency, µM (doses to about 57.7 µM), without a hit: at the top dose activity change, negative = decrease. hit rate 0.93% among 280,000. AID 1463; note: potency is the fitted concentration of half-maximal effect; % is set by controls: 0 for no effect and ±100 for the full control effect; nearly all actives have a fitted effect of over 55% in size
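Human K18 P301L tau (15 uM unlabeled plus 0.24 uM Alexa 594-labeled, final) in 100 mM sodium acetate pH 7 was mixed with compound and 20 uM heparin and incubated 6 hr at 37 C.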
An asterisk follows results filed as active; ? = inconclusive; . = not tested or not shown; ! = not confirmed by another sample; [ ] = remark or other dose. Unless noted, calls come from the whole dose curve; as a rule, active = well fitted curve in the direction sought with a large enough effect; inconclusive = small, poorly fitted or top-dose-only effect, or another doubt; inactive = no such curve, though single readings can be large; an effect the other way counts as inactive or inconclusive.

SMILES | Tau ThT inhib | LMNA splice mod | CBFb RUNX1 block | Tau FP inhib | KDM4E inh | Tau fluor cs
Cc1ccc(N=C2NC(=O)/C(=C\c3ccco3)S2)cc1 | ? | 5% | ? | 6% | -8% | -27%
CCN(CC)C(=O)Cn1cc(SCC(=O)Nc2ccccc2C)c2ccccc21 | -5% | . | . | -1% | . | -11%
CCCCNC(=O)CN1C(=O)CSc2ccc(S(=O)(=O)N3CCC(C)CC3)cc21 | -6% | . | . | 4% | . | -13%
COCc1cc(=O)n2[nH]c(N)nc2n1 | . | . | 5% | 7% | -10% | 7%
COc1ccccc1C(C[N+](=O)[O-])c1c[nH]c2ccccc12 (centres undefined) | -7% | . | 1% | ? | -8% | 32µM*[quencher]
CCOC(=O)c1c(-c2ccc(C)cc2)csc1NC(=O)c1cc(=O)c2cc(Cl)ccc2o1 | -19% | . | . | -7% | . | -22%
Cc1ccccc1CSc1cn(CCNC(=O)c2cccs2)c2ccccc12 | ? | . | . | -17% | . | 7.9µM*[quencher]
COc1cc(/C=N/Nc2nc(-c3ccc(S(=O)(=O)N(C)C)cc3)cs2)ccc1O | 10µM* | . | -16% | 3% | -12% | 13µM*[quencher]
Cc1cc2nc3c(=O)n(CCc4ccccc4)c(=O)[nH]c3nc2cc1N | . | . | -8% | ? | 32µM* | 8.9µM*[quencher]
COC(=O)CCC(=O)OC1(C)C(=O)C=C2C=C(C3CC3)N(Cc3ccccc3)C=C2C1=O (centres undefined) | 11µM*! | ? | ? | ? | 14µM*! | -9%[11.6 µM]
O=C(Nc1ccc(F)c(Cl)c1)Nc1csc2ccccc12 | . | . | 8% | ? | 2% | 7.9µM*[quencher]
Cc1cccc(NC(=O)CC2Nc3cccc4cccc(c34)NC2=O)c1 (centres undefined) | ? | -6% | -16% | 1% | ? | 8.9µM*[quencher]
O=C(CCc1ccccc1)Nc1nc2c(F)cc(F)cc2s1 | . | . | 11% | -8% | -4% | -11%
CC1CCC(C(C)C)C(OC(=O)COC(=O)c2cc(O)ccc2N)C1 (centres undefined) | -14% | -2% | -20% | ? | ? | 11µM*[quencher]
O=C(O)c1cc(-c2ccc(N3CCOCC3)cc2)nn1-c1ccccc1Cl | ? | 1%[46 µM] | ? | 0% | ? | -15%
Cn1ccnc1Sc1cc(NCCCO)c([N+](=O)[O-])c2nonc12 | 4.5µM* | . | -9% | -13% | 1% | ?
Oc1ccccc1/C=N/Nc1ccccc1 | ? | 16% | -4% | 18% | -12% | 25µM*[quencher]
COc1c(O)c(O)cc2c1oc1c3cc(C)ccc3oc(=O)c21 | 8.9µM* | . | ? | ? | 20µM* | 10µM*[quencher]
COC(=O)c1ccn(-c2nc(-c3ccc(Cl)cc3)cc(C(F)(F)F)n2)n1 | ? | . | . | 11% | . | -10%
O=[N+]([O-])c1ccc(/C([O-])=C(/C(=S)NCc2ccco2)[n+]2ccccc2)cc1 | 25µM* | 4%[46 µM] | ? | ? | 14µM* | -21%
N#CC1=C2SCN(C3CCCCC3)CN2C(=O)CC1c1ccc(F)cc1 (centres undefined) | 28µM* | . | . | ? | . | -11%
COc1cccc(-n2cc(C(=O)OCc3ccc(F)c(F)c3)c3ccccc3c2=O)c1 | -6% | ? | . | -6% | . | -23%
Cc1ccc(-n2ncc(C(=O)Nc3ccc4c(c3)OCO4)c2C2CCN(C(=O)OC(C)(C)C)CC2)cc1 | ? | -3%[46 µM] | . | -4% | . | 13µM*[quencher]
COc1ccc2oc(=O)c(C(=O)NCCc3c(C)[nH]c4c(C)cccc34)cc2c1 | ? | . | . | 11% | . | 16µM*[quencher]

Bioassay records (PubChem)
